For seven compounds, growth results are on record in PubChem BioAssay (NCI).

Some test systems named below: HCT-15 colon; HT29 colon; SNB-75 CNS; SNB-19 CNS; U251 CNS; PC-3 prostate; SK-MEL-5 melanoma; UACC-62 melanoma; LOX IMVI melanoma; SK-MEL-2 melanoma; EKVX NSCLC; SN12C renal; UO-31 renal; TK-10 renal; ACHN renal; CAKI-1 renal; A498 renal; CCRF-CEM leukemia; MOLT-4 leukemia; SK-MEL-28 melanoma.
Common to all, as to experiment: NCI-60 one-dose screen, 48 h (100 = growth as untreated, 0 = no growth, -100 = all killed)
Holding throughout (conditions): 10 µM unless noted

About 83,000 compounds went through this panel and 20% of them were active in at least one assay; those are over-represented in the sample as a whole.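 Cells were grown in 96-well plates and exposed to the test compound at a single concentration for 48 hours; results are reported as percent growth, with values below 10 considered active.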 Unmarked numbers belong to inactive results. The source made the active and inactive calls.

`O=C(Cn1cc(CN2CCCCCC2)nn1)Nc1ccc2c(ccn2Cc2ccccc2)c1`: the growth in the experiment with HCT-15 colon was 93.3%; in the experiment with HT29 colon it was 70.5%; in the experiment with SNB-75 CNS, 76.1%; in the experiment on SNB-19 CNS it was 98.8%; in the experiment on U251 CNS it was 80.8%; with PC-3 prostate, 82.2%. For the same compound, the growth was 87% with SK-MEL-5 melanoma; 96.9% in the experiment on UACC-62 melanoma; 98.2% in the experiment on LOX IMVI melanoma; 93.2% in the experiment with SK-MEL-2 melanoma; 96.1% in the experiment with EKVX NSCLC; 101% with SN12C renal. The growth in the experiment with UO-31 renal is 54.4%; with TK-10 renal, 92.2%; with ACHN renal it was 107%; in the experiment with CAKI-1 renal it was 87.6%; in the experiment with A498 renal, 95.2%; in the experiment with CCRF-CEM leukemia, 1.87% (active). Also, the growth in the experiment with MOLT-4 leukemia was 89.9%.

Take `O=[N+]([O-])C1C(c2ccccc2)C12c1ccccc1-c1ccccc12` (centres undefined): the growth was 17.5% with HCT-15 colon; -13.4% (active) in the experiment with HT29 colon; 29% in the experiment on SNB-75 CNS; 43.3% in the experiment on SNB-19 CNS; -15.2% (active) with U251 CNS; 12.2% in the experiment on PC-3 prostate. For the same compound, the growth in the experiment with SK-MEL-5 melanoma was -16.5% (active); in the experiment with UACC-62 melanoma it was 17.8%; in the experiment on LOX IMVI melanoma, -44.4% (active); with SK-MEL-28 melanoma, 49.2%; with SK-MEL-2 melanoma, -1.42% (active); in the experiment on EKVX NSCLC it was 77.9%. For the same compound, the growth with SN12C renal is 23%; in the experiment on UO-31 renal it was 28.3%; in the experiment on TK-10 renal it was 23.2%; in the experiment with ACHN renal, 29.6%; in the experiment with CAKI-1 renal it was 34.6%; in the experiment on A498 renal, -12.8% (active). For the same compound, the growth in the experiment on CCRF-CEM leukemia was -12.1% (active); with MOLT-4 leukemia, -17.1% (active).

As to `COc1ccc(OC)c(C(=O)/C=C/c2cc3c(c(OC)c2OC)OCO3)c1`, the growth in the experiment with HCT-15 colon was 47.3%; with HT29 colon, 60.3%; with SNB-75 CNS it was 52%; in the experiment on SNB-19 CNS, 71.5%; in the experiment with U251 CNS, 50.4%; in the experiment on PC-3 prostate, 61.8%. The growth is 68.4% in the experiment with SK-MEL-5 melanoma; 55.4% with UACC-62 melanoma; 47.8% in the experiment with LOX IMVI melanoma; 83.6% with SK-MEL-2 melanoma; 73% with EKVX NSCLC; 74.7% in the experiment on SN12C renal. The growth with UO-31 renal is 63.6%; in the experiment with TK-10 renal it was 122%; in the experiment on ACHN renal, 68%; in the experiment with CAKI-1 renal it was 52%; in the experiment with A498 renal, 69.9%; in the experiment on CCRF-CEM leukemia, 40.1%. Also, in the experiment with MOLT-4 leukemia, the growth is 52.8%.

On to `N#CC1=C(N)Oc2c(sc3c(F)cccc23)C1c1ccc(F)cc1` (centres undefined), for which the growth with HCT-15 colon is 26%; in the experiment with HT29 colon, 6.86% (active); with SNB-75 CNS, 6.01% (active); in the experiment with SNB-19 CNS it was 27.3%; with U251 CNS, 22.2%; in the experiment with PC-3 prostate it was 28.7%. Moreover, the growth in the experiment with SK-MEL-5 melanoma is 22.3%; with UACC-62 melanoma, 29.2%; in the experiment on LOX IMVI melanoma, 32.2%; in the experiment with SK-MEL-2 melanoma, -4.03% (active); in the experiment on EKVX NSCLC it was 47.3%; in the experiment on SN12C renal, 42.4%. Besides, the growth was 41.9% with UO-31 renal; 35.8% with TK-10 renal; 46.6% in the experiment on ACHN renal; 29.1% in the experiment with CAKI-1 renal; 23.2% with A498 renal; 19.8% in the experiment on CCRF-CEM leukemia. Besides, the growth in the experiment on MOLT-4 leukemia was 18.4%.

Take `C#Cc1ccc(NC(=O)c2ccc(/C=C/C(=O)c3nccn3C)cc2)cc1`: the growth is -44.4% (active) in the experiment with HCT-15 colon; -17.3% (active) in the experiment with HT29 colon; -98.3% (active) in the experiment on SNB-75 CNS; -78.9% (active) in the experiment on SNB-19 CNS; -67% (active) with U251 CNS; -56.2% (active) with PC-3 prostate. The growth was -94.3% (active) in the experiment on SK-MEL-5 melanoma; -50.7% (active) in the experiment with UACC-62 melanoma; -93% (active) with LOX IMVI melanoma; -30.4% (active) with SK-MEL-2 melanoma; -75.4% (active) with EKVX NSCLC; -37.5% (active) in the experiment with SN12C renal. In addition, the growth was -98.8% (active) in the experiment on UO-31 renal; -2.59% (active) with TK-10 renal; -72.1% (active) with ACHN renal; -81.6% (active) in the experiment on CAKI-1 renal; -70.3% (active) in the experiment with A498 renal; -9.16% (active) in the experiment on CCRF-CEM leukemia. In addition, in the experiment on MOLT-4 leukemia, the growth is -10% (active).

Regarding `COc1ccc(-c2cc(-c3ccc(Cl)cc3)c(C#N)c(=O)n2CCCCC(=O)Nc2ccccc2N)cc1`, the growth with HCT-15 colon is 19.3%; in the experiment with HT29 colon, 21.1%; in the experiment on SNB-75 CNS it was 22.5%; in the experiment on SNB-19 CNS it was 69.9%; in the experiment on U251 CNS, 55.1%; with PC-3 prostate it was 50.1%. In addition, the growth with SK-MEL-5 melanoma is -39.1% (active); in the experiment with UACC-62 melanoma it was 23.7%; in the experiment with LOX IMVI melanoma, -60.9% (active); in the experiment on SK-MEL-2 melanoma it was 79.7%; in the experiment with EKVX NSCLC it was 47.3%; in the experiment with SN12C renal, 42.3%. In addition, the growth in the experiment with UO-31 renal was 33.4%; in the experiment with TK-10 renal, 102%; in the experiment with ACHN renal, 51.6%; in the experiment on CAKI-1 renal, 1.45% (active); in the experiment on A498 renal it was 20.9%; in the experiment with CCRF-CEM leukemia it was 42.5%. In addition, the growth in the experiment on MOLT-4 leukemia was 47.8%.

As for `C1=C(N2CCCC2)CCC1`, the growth with HCT-15 colon is 104%; in the experiment on HT29 colon it was 103%; with SNB-75 CNS, 93.2%; with SNB-19 CNS, 111%; with U251 CNS, 99.4%; in the experiment with SK-MEL-5 melanoma, 95.5%. The growth in the experiment with UACC-62 melanoma was 103%; in the experiment with LOX IMVI melanoma it was 97.4%; with SK-MEL-28 melanoma it was 110%; in the experiment on SK-MEL-2 melanoma, 112%; in the experiment on EKVX NSCLC, 95.2%; in the experiment on SN12C renal it was 98.1%. The growth in the experiment on UO-31 renal is 73.5%; in the experiment on TK-10 renal, 121%; with ACHN renal it was 111%; in the experiment on CAKI-1 renal, 79.1%; with A498 renal it was 109%; in the experiment with CCRF-CEM leukemia it was 106%. The growth in the experiment on MOLT-4 leukemia was 96.6%.
